Each sequence was assayed against PRSS27 (assay: pooled miR-30 sensor sort-seq; sequence = guide strand). Conditions: shRNA.
Sequence TGACACGGATGTAGACACCTGG has a sensor-assay potency score (higher = more potent) of -0.413. With TTTGCTGTAGAGCAGGTTGCAC the sensor-assay potency score (higher = more potent) was -0.973. TAGAGCAGGTTGCACTTGGGTG showed a sensor-assay potency score (higher = more potent) of -0.65. Sequence ATACATAGCGTGTGGTCCCGGC has a sensor-assay potency score (higher = more potent) of -0.586. For TACAGGGACGTCTCAGAGGTGT, the sensor-assay potency score (higher = more potent) was -0.7. In the case of AAACTCGGTGTCTTTGCTGTAG, the sensor-assay potency score (higher = more potent) was -0.247. For TCATTCTTGATGGTTTTGGGTT, the sensor-assay potency score (higher = more potent) was -0.872. Work on TGCAGTTTGGGGATGATCCGAT yielded a sensor-assay potency score (higher = more potent) of 0.0447. Sequence TTACAAATGAGTCTGGTGGGGC has a sensor-assay potency score (higher = more potent) of -0.115. TAATTGGTGAAGGGCACTGGTG was tested, and the sensor-assay potency score (higher = more potent) was -1.57.

These sequences were tested against PRSS35 in the same assay as above. Conditions: shRNA.
TTGAGTCGGCTCAAGAACCAAA showed a sensor-assay potency score (higher = more potent) of -0.83. With TTGTCCAAGATGCTGAACCTGC the sensor-assay potency score (higher = more potent) was -0.668. Work on TTCCTCATCTTCAACAACCCTA yielded a sensor-assay potency score (higher = more potent) of 0.185. Sequence TTTCTTTTTGTGAGCACGCTTC has a sensor-assay potency score (higher = more potent) of -0.433. Sequence TTGGATTCGTCGGACACACTGC has a sensor-assay potency score (higher = more potent) of -0.732. TAACTTTCTGTCTCTATTCTGA gave a sensor-assay potency score (higher = more potent) of -0.225. TAGAACAAACTATTTCTCCCAT was tested, and the sensor-assay potency score (higher = more potent) was 0.0739. Sequence AAATCTTGAACTTTCACCCTGG has a sensor-assay potency score (higher = more potent) of 0.84. For TTACCATCATCTTAGCATCTGC, the sensor-assay potency score (higher = more potent) was -0.234. TACACCTGTCTCTTTCTCCTAA gave a sensor-assay potency score (higher = more potent) of -0.12. For TCACATTTAATACACAACCAGC, the sensor-assay potency score (higher = more potent) was -0.906. For TAATACACAACCAGCATCCTAT, the sensor-assay potency score (higher = more potent) was -0.461.

Each sequence was assayed against PRSS57 in the same assay as above. Conditions: shRNA.
With TCGATGCCAAACACCTGCTGGG the sensor-assay potency score (higher = more potent) was -0.917. TACACGTCGGGGGTCTTGGGGT showed a sensor-assay potency score (higher = more potent) of -1.06. For TGGTAGTCGGGGTGTGTGGTGA, the sensor-assay potency score (higher = more potent) was -0.823. TCTCTGTGGCTGAAGCAGTGGG showed a sensor-assay potency score (higher = more potent) of -1.07. Work on TCGGACCTTGGCCTCCATCAGT yielded a sensor-assay potency score (higher = more potent) of -1.55. In the case of ACAAAGGCGGACACCTGCGTGT, the sensor-assay potency score (higher = more potent) was -0.414. ATCGATGCCAAACACCTGCTGG showed a sensor-assay potency score (higher = more potent) of -0.864. In the case of TTCACGGGCAGCATCAGGGCGG, the sensor-assay potency score (higher = more potent) was -0.51. ACACCTGCGTGTACACGTCGGG gave a sensor-assay potency score (higher = more potent) of -0.753. Work on AAGTCAGACACGAAGCCCCAGC yielded a sensor-assay potency score (higher = more potent) of -0.91. With TGTGGTGAGAGCATCGATGCCA the sensor-assay potency score (higher = more potent) was 0.623. In the case of AGCATCGATGCCAAACACCTGC, the sensor-assay potency score (higher = more potent) was -0.826.

The sequences below were run against PRUNE in the same assay as above. Conditions: shRNA.
For TAATAGTATAACAAAATGCAAA, the sensor-assay potency score (higher = more potent) was -1.31. In the case of TAGAGGTCGGGACTCCTGCAGA, the sensor-assay potency score (higher = more potent) was -0.699. For TTAAATAATAAAATGTGTCTGA, the sensor-assay potency score (higher = more potent) was -0.11. In the case of TTTCTCTCTAGCTTGAGGCAGG, the sensor-assay potency score (higher = more potent) was -0.511. For TTTCTTTCGAGAGACCTGGGTG, the sensor-assay potency score (higher = more potent) was -0.0186. Work on TTTATGAGAACAGTATACCAGA yielded a sensor-assay potency score (higher = more potent) of -0.563.

— the OligoGym collection
Further: reference of the scale not given here.
